# Assay results published in PubChem BioAssay AID651673 (Broad Institute, 2012).
# Some of the results follow. Calls of active or inactive are those of the source.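 How the source made its calls: active means signal drop giving an AC50 within twice the top valid tested concentration of each sample (actives reach about 35 µM in these data); inactive means activity opposite to expected, plus the rest.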
# Test: acridine orange displacement from DNA – biochemical, fluorescence polarization, cherry-pick, artefact control for RAD54 inhibitor project, dose response (AID 651673);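 further: polarization loss reports compound binding to salmon sperm DNA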
smiles,measurement,value
CN1CCN(c2cc(N3CCNCC3)ccc2[N+](=O)[O-])CC1,outcome,inactive
